The campaign covered roughly 66,000 compounds. About 960 (1.5%) showed an effect of 50% or more. What follows is part of a selection rich in strong results, with near analogues and random picks from the rest.
System: Trypanosoma brucei
Assay: Trypanosoma brucei 72 hour study
Format: functional, organism-based
Design: scale not given: in the data most compounds retested in dose-response had high values

Cc1ccsc1-c1cccc(-c2ccn(CC3CCNC3)n2)c1 (centres undefined)
Percent Effect (30 µM, 30.03 µM): 33.01%

Cc1ccc(Oc2cc(F)ccc2O[C@@H]2CCC[C@@H](N)[C@H]2O)cc1
Percent Effect (30.3 µM, […]): 100.7%

Cc1noc(C)c1C(=O)N[C@@H]1CC[C@@H](Oc2ccccc2)[C@@H]1O
Percent Effect (30.3 µM, […]): -4.467%

N[C@@H]1CCC[C@@H](Oc2ccc(F)cc2Oc2cccc(F)c2)[C@@H]1O
Percent Effect (30.3 µM, […]): 3.71%

CNCc1cc(F)ccc1Oc1ccc(F)cc1
Percent Effect (30.3 µM, […]): -17.97%

N[C@@H]1CCC[C@@H](Oc2ccc(F)cc2Oc2ccccc2)[C@@H]1O
Percent Effect (30.3 µM, […]): 101.1%

Cc1noc(C)c1C(=O)N[C@@H]1CCC[C@@H](Oc2ccccc2)[C@@H]1O
Percent Effect (30.3 µM, […]): 5.859%

Cc1cc(C)nc(N2CC[C@H](Oc3ccccc3F)[C@@H](O)CC2)n1
Percent Effect (30.3 µM, […]): -2.702%

CN[C@@H]1CCC[C@@H](Oc2ccccc2Oc2ccc(C)cc2)[C@@H]1O
Percent Effect (30.3 µM, […]): 101%

CN(C(=O)c1ccon1)[C@@H]1CCC[C@@H](Oc2ccccc2)[C@@H]1O
Percent Effect (30.3 µM, […]): -27.68%

Cc1ccc(N2CC[C@H]3O[C@@H](C(=O)N4CCCCO4)CC[C@H]32)nn1.O=C(O)C(F)(F)F
Percent Effect (30.3 µM, […]): -38.73%

Cc1cc(C(=O)N2CCc3nnc(N)cc3C2)c(C)n1-c1ccccc1
Percent Effect (10 µM): -23.32%
Percent Effect (30.3 µM, […]): -29.37%

Cc1ccoc1-c1nnc(CN2CCn3c(C)nnc3C2)o1
Percent Effect (10 µM): -13.57%
Percent Effect (30.3 µM, […]): -3.504%

CN(C)c1cc(C2CCCN(S(=O)(=O)c3cn[nH]c3)C2)ccn1 (centres undefined)
Percent Effect (30.3 µM, […]): -2.52%

Cc1cccc(CNc2cc(C3CCCNC3)ccn2)n1.Cl (centres undefined)
Percent Effect (30.3 µM, […]): 3.917%

CCC1CN(C)c2ccccc2CN1C(=O)Nc1ccccc1OC (centres undefined)
Percent Effect (30.3 µM, […]): 42.13%

CC(c1cccnc1)N(C)Cc1cc(O)c2cc(F)ccc2n1 (centres undefined)
Percent Effect (30 µM, 30.03 µM): -16.14%

Br.Cn1cc(CN2CCC(c3cc(COc4cccc(Cl)c4)[nH]n3)C2)cn1 (centres undefined)
Percent Effect (30.3 µM, […]): 49.27%

O=C(O)C(F)(F)F.O=C(c1ccoc1)N1C[C@@H]2OCCN(c3ncccn3)[C@@H]2C1
Percent Effect (30.3 µM, […]): -8.279%

Cc1c(C)c(C)c2[nH]c(-c3cn(C4CCNCC4)nn3)nc2c1C
Percent Effect (30 µM, 30.03 µM): 91.25%

Cc1ccc2[nH]c(-c3cn(C4CCNCC4)nn3)nc2c1C
Percent Effect (30 µM, 30.03 µM): -22.65%

Cc1cccc2[nH]c(-c3cn(C4CCNCC4)nn3)nc12
Percent Effect (30 µM, 30.03 µM): -21.72%

O=C(NCC1CC1)C1CCC2(CCN(C(=O)c3cccnc3)CC2)O1.O=C(O)C(F)(F)F (centres undefined)
Percent Effect (30.3 µM, […]): -34.45%

O=C([C@H]1C[C@@H]2CN(c3ncc(F)cn3)C[C@H]1O2)N1CCCC1
Percent Effect (30.3 µM, […]): -1.674%

Cc1cc(Nc2cnccn2)cc(C2CCCNC2)n1 (centres undefined)
Percent Effect (30.3 µM, […]): -9.252%

Cc1cc(Cc2ccccc2C)cc(C2CCCNC2)n1 (centres undefined)
Percent Effect (30.3 µM, […]): 49.51%

Cc1cccc(Cc2cc(C)nc(C3CCCNC3)c2)c1 (centres undefined)
Percent Effect (30.3 µM, […]): 100.3%

Cc1cc(Cc2cccc(C(F)(F)F)c2)cc(C2CCCNC2)n1 (centres undefined)
Percent Effect (30.3 µM, […]): 99.88%

Cc1nc(C2CCCNC2)cc(N(C)CCc2ccccc2)n1 (centres undefined)
Percent Effect (30.3 µM, […]): 33.93%

Cc1cc(Cc2ccccc2)cc(C2CCCNC2)n1 (centres undefined)
Percent Effect (30.3 µM, […]): 2.708%

Cc1cc(Cc2ccc(F)cc2)cc(C2CCCNC2)n1 (centres undefined)
Percent Effect (30.3 µM, […]): 51.54%

Cc1cc(Cc2ccccc2F)cc(C2CCCNC2)n1 (centres undefined)
Percent Effect (30.3 µM, […]): 18.5%

Cc1nc(NC2CCCCC2)cc(C2CCCNC2)n1.Cl (centres undefined)
Percent Effect (30.3 µM, […]): 43.9%

CN1CC(=O)N(c2cnn(C)c2)CC12CCN(Cc1cccs1)C2.O=C(O)C(F)(F)F.O=C(O)C(F)(F)F (centres undefined)
Percent Effect (30 µM, 30.03 µM): -5.896%

Cc1nc(CN2C(=O)CCC23CCN(Cc2ccccn2)CC3)cs1.O=C(O)C(F)(F)F.O=C(O)C(F)(F)F
Percent Effect (30.3 µM, […]): -6.926%

COCCN1C(=O)C[C@H]2[C@H]1CCN2Cc1ccc(OC)cc1.O=C(O)C(F)(F)F
Percent Effect (30 µM, 30.03 µM): -19.5%

CC(C)CN1CCC(NC(=O)c2ccc(Cl)cc2Cl)CC1
Percent Effect (30 µM, 30.03 µM): -12.53%

Cc1ncc(CNCCO)c2cc(C(=O)c3ccc(Br)cc3)oc12.Cl
Percent Effect (30 µM, 30.03 µM): -4.371%

CCOCC1CN(CCc2ccccc2)Cc2c1cnn2C (centres undefined)
Percent Effect (30.3 µM, […]): 62.26%

CCOCC1CN(CCOCc2ccccc2)Cc2c1cnn2C (centres undefined)
Percent Effect (30.3 µM, […]): -79.88%

COCC1CN(CCc2ccc(OC)c(OC)c2)Cc2c1cnn2C (centres undefined)
Percent Effect (30.3 µM, […]): -2.73%

O=C(O)C(F)(F)F.O=C1N(CC2CCCC2)CCC12CCN(c1ncc(F)cn1)CC2
Percent Effect (30.3 µM, […]): -27.57%

Fc1ccccc1Sc1ccccc1CNC1=NCCN1.I
Percent Effect (30 µM, 30.03 µM): 6.107%

Cn1cccc1C(=O)N1C[C@@H]2C[C@@H](c3nc(C4CC4)cs3)O[C@@H]2C1.O=C(O)C(F)(F)F
Percent Effect (30 µM, 30.03 µM): -16.96%

CC1CCCN(CCNC(=O)c2ccn(-c3ccccc3)n2)C1 (centres undefined)
Percent Effect (30 µM, 30.03 µM): 26.82%

COc1ccc(-n2ccc(C(=O)NCCN3CCCCC3)n2)cc1
Percent Effect (30.3 µM, […]): -2.952%
Percent Effect (10 mM, 10 mM as filed; unlikely as a test dose): -24.45%

COc1ccc(-n2ccc(C(=O)NCCN3CCC(C)CC3)n2)cc1
Percent Effect (30.3 µM, […]): 26.29%
Percent Effect (10 mM, 10 mM as filed; unlikely as a test dose): 24.76%

CC1CCCN(CCNC(=O)c2ccn(-c3cccc(F)c3)n2)C1 (centres undefined)
Percent Effect (30.3 µM, […]): 1.994%
Percent Effect (10 mM, 10 mM as filed; unlikely as a test dose): 11.39%

CC1CCCN(CCNC(=O)c2ccn(-c3ccc(F)cc3)n2)C1 (centres undefined)
Percent Effect (30.3 µM, […]): 63.43%
Percent Effect (10 mM, 10 mM as filed; unlikely as a test dose): 1.661%

COc1ccc(-n2ccc(C(=O)NCCN3CCCCCC3)n2)cc1
Percent Effect (30.3 µM, […]): 53.03%
Percent Effect (10 mM, 10 mM as filed; unlikely as a test dose): -44.94%

CCCn1[nH]cc/c1=N\C(=O)CN1CCc2cnc(C(C)C)nc2C1
Percent Effect (10 µM): -28.74%

CCc1ocnc1C(=O)N1CCOC(c2nc(C)n[nH]2)C1 (centres undefined)
Percent Effect (10 µM): -27.2%
Percent Effect (30.3 µM, […]): -13.47%

Cc1ccc(CN2Cc3nnn(C)c3C(COCc3ccccc3)C2)s1.O=C(O)C(F)(F)F (centres undefined)
Percent Effect (30.3 µM, […]): -18.47%

Cn1cc(-c2ncc3c(c2C(=O)O)CCN(CC2CC2)C3)cn1.O=C(O)C(F)(F)F.O=C(O)C(F)(F)F
Percent Effect (30.3 µM, […]): -26.37%

COCCC1(CNC(=O)Nc2ccnc(C)c2)CCCC1
Percent Effect (30 µM, 30.03 µM): 5.014%

CN(C)c1ncc(I)c(C2CCCN2C)n1.Cl (centres undefined)
Percent Effect (30.3 µM, […]): -5.31%

CCc1cnc(CN(C)C2CCN(CCn3cc(C#N)cn3)C2)o1 (centres undefined)
Percent Effect (30.3 µM, […]): -0.7137%

Cl.Cn1nc(C2CCN(C(=O)Cc3ccsc3)CC2)c2cccnc21
Percent Effect (30.3 µM, […]): 16.05%

Cc1ccc(C)c(CS(=O)(=O)CC(=O)Nc2ccc(F)cc2F)c1
Percent Effect (30.3 µM, […]): 17.81%

CCS(=O)(=O)CC(=O)NC(C)c1ccc(F)cc1F (centres undefined)
Percent Effect (30.3 µM, […]): -61.88%

Cc1ccc(C)c(CS(=O)(=O)CC(=O)NC(C)c2ccc(F)cc2F)c1 (centres undefined)
Percent Effect (30.3 µM, […]): 56.23%
